Source: PubChem (The Scripps Research Institute Molecular Screening Center)
This is a sample that favours compounds with a hit; in the whole collection about 5.7% have one here.
DAX1 inh-1 = DAX1 (NR0B1) inhibitors, primary screen, cell-based, HEK293, Gal4-DAX1, luciferase luminescence; inhibition, % at 6.75 µM; HEK293 Gal4-DAX1 luciferase reporter; Nuclear receptor subfamily 0 group B member 1 (Homo sapiens), P51843; actives 0.99% (n = 340,000);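 active = inhibition above the mean over all tested compounds plus 3 SD, cut at about 4.2% in these data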;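 note: 0% = DAX1-transfected cells with DMSO and 100% = empty-vector control cells with DMSO; inhibition shows as a rise in luminescence from relieved DAX1 repression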
AHR act = AHR activators, primary screen, cell-based, luminescence, luciferase reporter, human; Aryl hydrocarbon receptor (Homo sapiens), P35869; activation, % at 5 µM; AHR-responsive luciferase reporter cells; AID 2796, 2010; actives 2.5% (n = 320,000); in the data active = activation above about 47%;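 note: 0% = vehicle wells and 100% = reference agonist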
DAX1 inh-2 = DAX1 (NR0B1) inhibitors on StAR promoter, primary screen, cell-based, luminescence, SF-1 (NR5A1), full-length DAX-1; inhibition, % at 6.8 µM; HEK293T StAR-luciferase reporter, SF-1/DAX-1 repression relief; actives 1.1% (n = 370,000);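 active = inhibition above the mean over all tested compounds plus 3 SD, cut at about 3.6% in these data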;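 note: 0% = DAX-1 cells with DMSO and 100% = cells lacking DAX-1 with DMSO; higher inhibition means more luminescence from relief of DAX-1 repression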
hgDAF12 agonist = H. glycines DAF-12 receptor agonists, primary screen, cell-based, luminescence, HEK293, GAL4 fusion, UAS-luciferase; Nuclear hormone receptor DAF-12 (Heterodera glycines), GAL4 fusion; HEK293 GAL4-hgDAF12 UAS-luciferase reporter, agonist luminescence; normalized to butyrate control; activation, % at 6.8 µM; actives 1.8% (n = 370,000); AID 687014, 2013;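 active = activation above a cutoff set at the mean of all screened compounds plus 3 SD, cut at about 10% in these data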;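 note: 0% = DMSO wells and 100% = sodium butyrate wells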
hcDAF12 agonist = H. contortus DAF-12 nuclear receptor activators, primary screen, cell-based, luminescence, HEK293, lit1-tk-luc reporter; activation, % at 6.8 µM; actives 1.4% (n = 370,000); AID 652067, 2013; HEK293 hcDAF-12 lit1-tk-luc reporter; 0% DMSO, 100% Δ7-dafachronic acid;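 active = activation above the mean of all tested compounds plus 3 SD, cut at about 5.5% in these data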;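 note: 100% = response to 3 µM Δ7-dafachronic acid high control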
ssDAF12 agonist = S. stercoralis DAF-12 nuclear receptor activators, primary screen, cell-based, luminescence, HEK293, GRIP1 co-expression, lit1-tk-luc; HEK293 ssDAF-12/GRIP1 lit1-tk-luc reporter; % of 3 µM dafachronic acid response; actives 1% (n = 370,000); Nuclear hormone receptor DAF-12 (Strongyloides stercoralis); AID 652126, 2013; activation, % at 6.8 µM;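 active = activation above the mean over all tested compounds plus 3 SD, cut at about 0.9% in these data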;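 note: 0% = DMSO-only wells and 100% = 3 µM delta7-dafachronic acid wells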
Active calls of the source: *; x = no result shown.

SMILES	DAX1 inh-1	AHR act	DAX1 inh-2	hgDAF12 agonist	hcDAF12 agonist	ssDAF12 agonist
COc1ccc(/C=N/NC(=O)c2cccc(Br)c2)cc1COc1ccccn1	2	14	1	0	-1	-1
NS(=O)(=O)c1ccc(S(=O)(=O)N(CCc2ccccc2)Cc2ccccn2)cc1	0	-2	1	-1	-1	-1
COc1ccc(NC(=O)c2cc(Br)ccc2Cl)c(OC)c1	0	107*	-1	-3	-4	-2
O=C(c1cccn2c(=O)c3ccccc3nc12)N1CCN(Cc2ccc3c(c2)OCO3)CC1	0	12	-1	-3	-1	-2
C[C@@H](NC(=O)[C@@H]1Cc2ccccc2CN1)C(=O)Nc1ccc2c(c1)OCCO2	1	10	0	8	0	-1
O=C(Cc1ccc(Cl)cc1)c1ccc(O)cc1	4.9*	1	1	6	1	-1
O=[N+]([O-])c1ccc(O)c(C2=NNC(c3ccccc3F)C2)c1 (stereo not drawn)	-1	12	0	3	0	-2
COc1cccc(N2CC(O)Cn3c2nc2c3c(=O)[nH]c(=O)n2C)c1 (stereo not drawn)	1	x	0	-1	-2	-1
Cc1cnc(NC(=O)CC2CCCC2)s1	4	9	3	11*	3	-1
Cc1ccc2c(c1)C(N1CCCC1=O)CC(c1ccco1)N2 (stereo not drawn)	1	1	3	11*	5.7*	0
O=C(Nc1nc2ccccc2s1)c1cccc(N2C(=O)CCC2=O)c1	1	34	3	7	3	0
O=C(C#Cc1ccccc1)Nc1ccccc1F	2	-2	0	11*	0	-1
O=C(N/N=C/c1ccc(OCc2ccccc2)cc1)c1ccco1	4	2	0	7	2	0
O=C(COc1ccccc1)N=C1SC2CS(=O)(=O)CC2N1c1cccc(F)c1 (stereo not drawn)	0	3	-1	-1	2	0
O=C(N/N=C/c1cn(-c2ccccc2)nc1-c1ccc2c(c1)OCCO2)c1ccncc1	0	12	1	10*	-1	-1
CC(=O)c1ccc(S(=O)(=O)N2CCC(NC(=O)c3ccccc3)CC2)cc1	2	x	0	-2	-2	0
O=C(NC1CCCCCC1)c1ccc(CN2CCOCC2)cc1	4.6*	3	1	8	3	0
NCCSc1c(-c2ccc(Cl)cc2)[nH]c2ccccc12	3	48*	0	0	0	-1
C=CCCC1CN(Cc2ccc(OC)cc2)S(=O)(=O)c2c(Oc3ccc(C)cc3)cccc2O1 (stereo not drawn)	x	x	-1	3	-2	-1
O=C(c1ccc([N+](=O)[O-])cc1[N+](=O)[O-])N1CCc2ccccc21	-2	22	0	-2	-2	-1
Cc1cc(Br)cn2c(Cc3cccc(Cl)c3)c(C3CCCCC3)nc12	x	x	0	0	0	-1
Cc1ccc(C(=O)Nc2cc(Cl)ccc2-n2cncn2)o1	2	58*	1	1	4	1.2*
N#CC(C#N)=C1SC(=Nc2ccccc2)C(=Nc2ccccc2)N1c1ccccc1	4	x	4.5*	7	1	-1
Cc1nn2c(-c3ccco3)nnc2c2ccccc12	1	30	1	2	5.9*	0
COc1ccccc1NC(=O)c1oc2ccccc2c1NC(=O)c1cc(OC)c(OC)c(OC)c1	-1	21	0	-1	-1	-1
SMILES	DAX1 inh-1	AHR act	DAX1 inh-2	hgDAF12 agonist	hcDAF12 agonist	ssDAF12 agonist
C(#Cc1c(-c2ccsc2)sc2ccccc12)c1ccsc1	0	72*	-1	1	1	-1
O=c1c2[nH]c3ccc(F)cc3c2nc2n1CCS2	0	32	0	-1	-2	-1
CSCCC(NS(=O)(=O)c1ccc2c(c1)oc(=O)n2C)C(=O)NC1CCC(C)CC1 (stereo not drawn)	-1	2	3.7*	1	-3	-1
CCN(CC(=O)Nc1c(F)cccc1F)C(=O)c1cc([N+](=O)[O-])ccc1N1CCCCC1	0	-1	-1	3	-1	-1
CCOC(=O)c1ccc(NC(=O)CSc2nnc(CNc3ccc(OC)cc3)n2C)cc1	0	59*	1	3	3	0
CC(=O)Nc1ccc(C(=O)CSc2cc(C)c3cccc(C)c3n2)cc1	-1	66*	0	-2	0	-1
O=C(Cn1nnc(-c2ccccc2Cl)n1)NCc1ccc2c(c1)OCO2	1	64*	-1	3	0	-2
CCCCC[C@@H](C)N1C[C@@H](COCc2ccccc2)Oc2cc(N3CC[C@H](N(C)C)C3)ccc2S1(=O)=O	x	x	4.1*	1	0	-1
C=CCSc1nc2ccccc2c2nc(-c3ccccc3)nn12	4.7*	29	0	3	2	0
Cc1ccc(C(=O)Nc2oc(-c3ccccc3)cc2C#N)cc1	0	56*	0	0	0	-1
C=CC(=O)Nc1cccc(Oc2cc(Cl)nc3[nH]ccc23)c1	-1	-1	0	-4	-1	-2
O=C(/C=C/c1ccc(F)cc1)NC(=S)NNC(=O)[C@H]1C[C@@H]1c1ccccc1	0	3	3.6*	6	0	0
CC1(C)CC(=O)C=C(c2ccc(COC(=O)/C=C/c3ccccc3)cc2)C1=O	0	x	-1	3	0	-1
Cc1nc2cc(NC(=O)NCc3ccc4c(c3)OCO4)ccc2o1	1	-2	0	3	-2	-1
Cc1ccc2c(c1)-c1cc(C)nn1C(c1ccc3c(c1)OCO3)N2 (stereo not drawn)	0	94*	-1	2	-2	-2
CCc1noc(C)c1C(=O)Nc1nc2ccc(F)cc2s1	1	52*	3.9*	10	3	0
O=C(NCCc1ccccc1)c1ccc2c(c1)S(=O)(=O)N=C1CCCCCN12	1	1	2	0	-1	-1
O=C(NCc1cccc(C(F)(F)F)c1)c1csc(COCCO)n1	x	x	0	-3	0	-1
COc1cccc(C(=O)N/N=C(\C)c2ccc(NC(=O)Cc3ccccc3)cc2)c1OC	1	x	3.8*	8	4	0
Cc1ccc(NC(=O)c2ccc(NCCc3ccccc3)c([N+](=O)[O-])c2)cc1F	-1	22	0	0	-3	-2
